Laboratory results reported in PubChem BioAssay (NCI).
About 83,000 compounds went through this panel and 20% of them were active in at least one assay; those are over-represented in the sample as a whole.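 Method: cells in 96-well plates; compound added at one concentration; 48 h incubation; percent growth measured; values under 10 scored active.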 A number with no mark means an inactive call. Activity calls are given as the source filed them.

System: TK-10 renal
Test: NCI-60 one-dose screen, 48 h (100 = growth as untreated, 0 = no growth, -100 = all killed)
Conditions: 10 µM unless noted

| SMILES | growth |
| --- | --- |
| CC(C)(C)c1[nH]nc2c1C(c1cc3ccccc3[nH]c1=O)Nc1cc(C(=O)OCc3ccccc3)ccc1N2 (configuration not stated) | 47.6% |
| COc1ccc2nc(-c3c(-c4ccccc4)nc4ncccn34)[nH]c2c1 | 109% |
| O=C1NC(=Nc2ccc(S(=O)(=O)Nc3nccs3)cc2)S/C1=C\c1coc2ccccc2c1=O | 133% |
| CC(C)=CCC[C@](C)(O)[C@H]1CC[C@]2(C)[C@@H]1CC[C@@H]1[C@@]3(C)C/C(=C/c4ccc(Br)cc4)C(=O)C(C)(C)[C@@H]3CC[C@]12C | 130% |
| O=c1c2sc3ncc(Br)cc3c2ncn1-c1cccc(Cl)c1 | 73.6% |
| O=Cc1nc2ccccc2[nH]1 | 97% |
| CCc1ccc(-c2ccc(Nc3ccccc3)nn2)cc1S(N)(=O)=O | 116% |
| COc1ccc(-c2nc3ccccn3c2-c2nc3ccc(Cl)cc3[nH]2)cc1 | 103% |
| Cn1cc(-c2nc(-c3c[nH]c4ncccc34)cs2)c2ccccc21 | 56.9% |
| COc1ccc2c(c1)C/C(=C\c1cc(-c3ccc4c(c3)OCO4)n[nH]1)C2=O | 162% |
| Nc1ccc(Br)cn1 | 107% |
| Cc1nn(-c2ccc(Br)cc2)c2nc3[nH]c(=O)[nH]c(=O)c3nc12 | 144% |
| Cn1cc(-c2csc(-c3cn(C(=O)OC(C)(C)C)c4ccccc34)n2)c2cccnc21 | 102% |
| CC(C)(C)c1ccc(OCCCCCCCN2CCNCC2)cc1 | 105% |
| Nc1ccc(Cl)cn1 | 106% |
| c1ccc2[nH]c(-c3cc(-c4ccc5c(c4)OCO5)n[nH]3)nc2c1 | 86% |
| COc1cccc(NC(=O)c2sc3nc4c(cc3c2N)C(=O)CCC4)c1 | 84.2% |
| C=C(C)[C@@H]1CC[C@]2(C)[C@H](CC=C3[C@@H]4CC(C)(C)CC[C@]4(C=O)CC[C@]32C)[C@@]1(C)CCCN | 81.4% |

| SMILES | growth |
| --- | --- |
| CC(C)(C)c1cc(-n2c(-c3ccc(Cl)cc3)nc3cc(C(=O)Nc4ccc(Cl)cc4)ccc32)n[nH]1 | 50.8% |
| O=c1c(CNc2ccc(S(=O)(=O)Nc3nccs3)cc2)coc2ccccc12 | 103% |
| COc1cc(-c2cc(-c3nc4ccc(F)cc4[nH]3)[nH]n2)cc(OC)c1OC | 63.7% |
| O=C1C(Cl)=C(Nc2ccc(S(=O)(=O)c3ccc(NC4=C(Cl)C(=O)c5ccccc5C4=O)cc3)cc2)C(=O)c2ccccc21 | -58.7% (active) |
| Fc1ccc2nc(-c3cc(-c4ccc5c(c4)OCO5)n[nH]3)[nH]c2c1 | 75.9% |
| O=c1c(CNc2ccc(S(=O)(=O)Nc3ncccn3)cc2)coc2ccccc12 | 106% |
| COc1ccc(-c2cc(/C=C/C(=O)c3ccc(N)cc3)[nH]n2)cc1 | 41.8% |
| COC(=O)[C@]12CC[C@@H](C(=O)/C=C/c3cccnc3)[C@@H]1[C@H]1CC[C@@H]3[C@@]4(C)C/C(=C/c5cccnc5)C(=O)C(C)(C)[C@@H]4CC[C@@]3(C)[C@]1(C)CC2 | -60.5% (active) |
| NC1(N)C=CC2=C(C=C1)C1(N)C3=C(C=CC(N)(N)C=C3)N2C2(N)C3=C(C=CC(N)(N)C=C3)N1C1=C2C=CC(N)(N)C=C1 | 119% |
| CCCCC(=O)OC1CCCCC1C (configuration not stated) | 94.5% |
| COc1ccc(/C=C/C(=O)NCCO)cc1 | 92% |
| COc1ccc2c(c1)C/C(=C\c1cc(-c3cc(OC)c(OC)c(OC)c3)n[nH]1)C2=O | 111% |
| COc1ccc(NC(=O)c2ccc3c(c2)nc(-c2cc4ccccc4[nH]c2=O)n3-c2cc(C(C)(C)C)[nH]n2)cc1 | 107% |
| COc1ccc2nc(-c3cc(-c4cc(OC)c(OC)c(OC)c4)n[nH]3)[nH]c2c1 | 31.7% |
| Nc1nc2c(c(=O)[nH]1)C(c1ccc3c(c1)OCO3)C=C(C(=O)O)N2 (configuration not stated) | 117% |
| COc1ccc(-c2cc(/C=C/C(=O)c3ccc(OC)c(OC)c3)[nH]n2)cc1 | 31.4% |
| COc1cc2c(cc1OC)C(=O)/C(=C/c1cc(-c3ccc4c(c3)OCO4)n[nH]1)C2 | -9.8% (active) |
| COc1cc(-c2cc(-c3nc4ccccc4[nH]3)[nH]n2)cc(OC)c1OC | 70.3% |

System: ACHN renal
Test: as above
Conditions: 10 µM unless noted

| SMILES | growth |
| --- | --- |
| CC(C)(C)c1[nH]nc2c1C(c1cc3ccccc3[nH]c1=O)Nc1cc(C(=O)OCc3ccccc3)ccc1N2 (configuration not stated) | 28.6% |
| COc1ccc2nc(-c3c(-c4ccccc4)nc4ncccn34)[nH]c2c1 | 90.4% |
| O=C1NC(=Nc2ccc(S(=O)(=O)Nc3nccs3)cc2)S/C1=C\c1coc2ccccc2c1=O | 98.6% |
| CC(C)=CCC[C@](C)(O)[C@H]1CC[C@]2(C)[C@@H]1CC[C@@H]1[C@@]3(C)C/C(=C/c4ccc(Br)cc4)C(=O)C(C)(C)[C@@H]3CC[C@]12C | 98.1% |
| O=c1c2sc3ncc(Br)cc3c2ncn1-c1cccc(Cl)c1 | 28% |
| O=Cc1nc2ccccc2[nH]1 | 106% |
| CCc1ccc(-c2ccc(Nc3ccccc3)nn2)cc1S(N)(=O)=O | 77% |
| COc1ccc(-c2nc3ccccn3c2-c2nc3ccc(Cl)cc3[nH]2)cc1 | 86.3% |
| Cn1cc(-c2nc(-c3c[nH]c4ncccc34)cs2)c2ccccc21 | 88.9% |
| COc1ccc2c(c1)C/C(=C\c1cc(-c3ccc4c(c3)OCO4)n[nH]1)C2=O | 82.8% |
| Nc1ccc(Br)cn1 | 109% |
| Cc1nn(-c2ccc(Br)cc2)c2nc3[nH]c(=O)[nH]c(=O)c3nc12 | 106% |
| Cn1cc(-c2csc(-c3cn(C(=O)OC(C)(C)C)c4ccccc34)n2)c2cccnc21 | 77.5% |
| CC(C)(C)c1ccc(OCCCCCCCN2CCNCC2)cc1 | 13.6% |
| Nc1ccc(Cl)cn1 | 109% |
| Cc1ccc(-c2nc([P+](c3ccccc3)(c3ccccc3)c3ccccc3)c(N3CCOCC3)o2)cc1 | 8.24% (active) |
| c1ccc2[nH]c(-c3cc(-c4ccc5c(c4)OCO5)n[nH]3)nc2c1 | 45.6% |
| Nc1c(C(=O)Nc2cccc(Br)c2)sc2nc3c(cc12)C(=O)CCC3 | 58.8% |

| SMILES | growth |
| --- | --- |
| COc1cccc(NC(=O)c2sc3nc4c(cc3c2N)C(=O)CCC4)c1 | 42.5% |
| CC(C)(C)c1cc(-n2c(-c3ccc(Cl)cc3)nc3cc(C(=O)Nc4ccc(Cl)cc4)ccc32)n[nH]1 | 38.4% |
| O=c1c(CNc2ccc(S(=O)(=O)Nc3nccs3)cc2)coc2ccccc12 | 94.2% |
| COc1cc(-c2cc(-c3nc4ccc(F)cc4[nH]3)[nH]n2)cc(OC)c1OC | 19.6% |
| O=C1C(Cl)=C(Nc2ccc(S(=O)(=O)c3ccc(NC4=C(Cl)C(=O)c5ccccc5C4=O)cc3)cc2)C(=O)c2ccccc21 | -7.78% (active) |
| Fc1ccc2nc(-c3cc(-c4ccc5c(c4)OCO5)n[nH]3)[nH]c2c1 | 49% |
| O=c1c(CNc2ccc(S(=O)(=O)Nc3ncccn3)cc2)coc2ccccc12 | 89.9% |
| COc1ccc(-c2cc(/C=C/C(=O)c3ccc(N)cc3)[nH]n2)cc1 | 26.9% |
| COC(=O)[C@]12CC[C@@H](C(=O)/C=C/c3cccnc3)[C@@H]1[C@H]1CC[C@@H]3[C@@]4(C)C/C(=C/c5cccnc5)C(=O)C(C)(C)[C@@H]4CC[C@@]3(C)[C@]1(C)CC2 | -100% (active) |
| NC1(N)C=CC2=C(C=C1)C1(N)C3=C(C=CC(N)(N)C=C3)N2C2(N)C3=C(C=CC(N)(N)C=C3)N1C1=C2C=CC(N)(N)C=C1 | 83.5% |
| CCCCC(=O)OC1CCCCC1C (configuration not stated) | 94.4% |
| COc1ccc(/C=C/C(=O)NCCO)cc1 | 101% |
| COc1ccc2c(c1)C/C(=C\c1cc(-c3cc(OC)c(OC)c(OC)c3)n[nH]1)C2=O | 81.7% |
| COc1ccc(NC(=O)c2ccc3c(c2)nc(-c2cc4ccccc4[nH]c2=O)n3-c2cc(C(C)(C)C)[nH]n2)cc1 | 97.1% |
| COc1ccc2nc(-c3cc(-c4cc(OC)c(OC)c(OC)c4)n[nH]3)[nH]c2c1 | 21.5% |
| Nc1nc2c(c(=O)[nH]1)C(c1ccc3c(c1)OCO3)C=C(C(=O)O)N2 (configuration not stated) | 111% |
| COc1ccc(-c2cc(/C=C/C(=O)c3ccc(OC)c(OC)c3)[nH]n2)cc1 | 29.8% |
| COc1cc(-c2cc(-c3nc4ccccc4[nH]3)[nH]n2)cc(OC)c1OC | 39.3% |
